Most compounds without a hit are left out; they make up all but 4.2% or so of the library.
D1 ag = Allosteric Agonists of the Human D1 Dopamine Receptor: qHTS. AID 504660, 2011. D(1A) dopamine receptor (Homo sapiens), P21728. actives 1% (n = 360,000). HEK293 T-REx D1 cells, calcium flux, agonist mode. activation, % at 2 µM; in the data active = activation above about 30%
Target sequence (P21728 whole entry, looked up): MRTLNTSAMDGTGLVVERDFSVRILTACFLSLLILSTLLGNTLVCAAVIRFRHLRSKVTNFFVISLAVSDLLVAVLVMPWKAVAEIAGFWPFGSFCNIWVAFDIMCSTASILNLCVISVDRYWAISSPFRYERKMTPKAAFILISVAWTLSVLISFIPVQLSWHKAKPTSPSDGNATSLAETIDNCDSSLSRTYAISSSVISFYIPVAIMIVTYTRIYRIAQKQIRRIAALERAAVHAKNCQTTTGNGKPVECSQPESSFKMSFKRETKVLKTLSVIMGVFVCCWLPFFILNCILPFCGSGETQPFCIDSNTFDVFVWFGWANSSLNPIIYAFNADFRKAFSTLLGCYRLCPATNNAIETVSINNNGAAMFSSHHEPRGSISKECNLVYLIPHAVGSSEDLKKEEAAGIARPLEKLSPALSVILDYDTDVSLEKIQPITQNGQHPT
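Inducible HEK293 T-REx D1 cells, force-coupled to calcium signalling, were plated at 4000 cells/well with tetracycline and held overnight at 30 C. After no-wash calcium dye loading, compound-evoked calcium rise over 180 s flagged agonists.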
TRPV1 agonist = HTS Assay for Compounds that Act as Agonists of the Vanilloid Receptor 1; Transient receptor potential cation channel subfamily V member 1 (Homo sapiens), Q8NER1; TRPV1-expressing cells, Fluo-8 calcium influx, agonist mode; activation, % at 8.33 µM; actives 0.19% (n = 320,000); AID 540275, 2011; in the data active = activation above about 80%; inconclusive = between about 30% and that limit
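TRPV1-expressing cells were cultured overnight at 35.5C and loaded with Fluo-8 calcium dye for 40 to 90 min at room temperature. After a 10 s baseline, compound was added and calcium influx was read kinetically for 3 min (ex 480/em 520 nm).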
D1 antag = Antagonist of Human D 1 Dopamine Receptor: qHTS; D(1A) dopamine receptor (Homo sapiens), P21728; HEK293 TREx D1 cells, calcium flux, dopamine EC80; stronger effect = lower value; activity change, negative = inhibition, % at 10 µM; actives 3.2% (n = 360,000); in the data active = activity change below about -30%
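Kinetic fluorescence of a calcium dye serves as the read-out. D1-expressing Hek293 Trex cells, induced overnight at 30 C, are exposed to compound for 180 s before an EC80 dopamine addition, then read 180 s further.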
TRPV1 PAM = HTS Assay for Compounds that Act as Potentiators of the Vanilloid Receptor 1. Transient receptor potential cation channel subfamily V member 1 (Homo sapiens), Q8NER1. TRPV1-expressing cells, Fluo-8 calcium influx, capsaicin EC20 potentiation. potentiation, % at 8.33 µM. actives 0.02% (n = 320,000). AID 540277, 2011; in the data active = potentiation above about 80%; inconclusive = between about 30% and that limit
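TRPV1-expressing cells were cultured overnight at 35.5C and loaded with Fluo-8 calcium dye for 40 to 90 min at room temperature. After a 10 s baseline, compound was added and calcium influx was read kinetically for 3 min (ex 480/em 520 nm).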
D1 potentiator = Potentiators of Human D1 Dopamine Receptor: qHTS; D(1A) dopamine receptor (Homo sapiens), P21728; HEK293 TREx D1 cells, calcium flux, dopamine EC20 potentiation; potentiation, % at 10 µM; actives 0.036% (n = 360,000); AID 504651, 2011; in the data active = potentiation above about 30%
A number is an active result; i = inactive; ? = inconclusive; nt = no result given; ! = not confirmed by another sample.

SMILES | D1 ag | TRPV1 agonist | D1 antag | TRPV1 PAM | D1 potentiator
COc1ccc(OC)c(C2/C(=C(/O)c3ccccc3)C(=O)C(=O)N2Cc2ccco2)c1 (stereo unspecified) | i | i | i | i | i
Cc1ccccc1-c1nc(CN2CCC(C(=O)NCCC3=CCCCC3)CC2)c(C)o1 | 31.2 | i | i | i | i
CCOc1ccc(-n2nc(CO)c(C(=O)NCC(c3ccccc3)c3ccccc3)n2)cc1 | i | nt | i | nt | i
OC(c1cc(C(F)(F)F)nc2c(C(F)(F)F)cccc12)C1CCCCN1 (stereo unspecified) | 160 | i | i | i | 34
O=C(OCc1cc(=O)n2c3c(sc2n1)CCCC3)c1cccc(NC(=O)c2ccccc2F)c1 | i | nt | i | nt | i
COc1cccc(CNC(=O)CCn2c(=O)c3cccn3c3cccnc32)c1OC | i | nt | i | nt | i
Cc1ccc(N2C(=O)CSC23C(=O)N(CC(=O)Nc2ccc(C(C)C)cc2)c2ccccc23)cc1C (stereo unspecified) | i | nt | i | nt | i
Cc1cc(C)c(NC(=O)C(C)N2CCCCCC2)c(C)c1 (stereo unspecified) | i | i | i | i | i
O=C(c1cccn1-c1nnc(N2CCCC2)s1)N1CCN(c2ccc(F)cc2)CC1 | i | nt | i | nt | i
O=C(Cc1ccccc1)NNC(=O)c1ccc(NC(=O)c2ccccc2)cc1 | i | i | i | i | i
COc1cccc(-c2nn(-c3ccc(C)cc3)cc2C(=O)N(C)CC(=O)Nc2cccc(F)c2)c1 | i | i | -32 | i | nt
COc1cccc2c1cc1c(=O)n(CC(=O)NC3CC3)nc(C)n12 | i | nt | i | nt | i
Cc1ccc(SCC(=O)OCn2nnc3ccccc3c2=O)cc1C | i | i | -33 | i | i
O=C(Nc1ccc(N2CCOCC2)c(F)c1)c1cccs1 | i | ? | -38 | i | i
COc1ccc(NC(=O)C(OC(=O)CNC(=O)c2ccccc2)c2ccccc2)c(C)c1 (stereo unspecified) | i | nt | -48 | nt | i
CCc1ccccc1Nc1cc(C(=O)NCCCN(C)C2CCCCC2)c2ccccc2n1 | 34.5 | nt | i | nt | i
Cc1cc(C)cc(Nc2cc(C(=O)NCCCN(C)C3CCCCC3)c3ccccc3n2)c1 | 43.7 | nt | i | nt | i
CCOC(=O)c1ccc(NC(=O)c2cc(OC)c(OC)c(OC)c2Br)cc1 | i | i | i | i | i
CCCCC(=O)Nc1nc2c(s1)COc1ccccc1-2 | i | 121.0 | i | i | i
COc1ccccc1CN(Cc1c(Cl)cccc1Cl)S(=O)(=O)c1ccc(Br)cc1 | i | nt | i | nt | i
CCOc1ccc2[nH]c(=O)c(CN(Cc3ccco3)Cc3nnnn3Cc3ccccc3)cc2c1 | i | i | -44.2 | i | i
CCN(CC)S(=O)(=O)c1cccc(-c2nnc(SCCOc3ccccc3)o2)c1 | i | nt | i | nt | i
N#C/C(=C\c1cccnc1)c1nc2c(s1)CCCC2 | i | ? | i | i | i
OC(CNC1CCCC1)COc1ccccc1Br (stereo unspecified) | i | i | -36 | i | i
CCc1cc(=O)[nH]c(SCC(=O)NCc2ccc3c(c2)OCO3)n1 | i | i | i | i | i
SMILES | D1 ag | TRPV1 agonist | D1 antag | TRPV1 PAM | D1 potentiator
COc1ccc(C)cc1-n1nnnc1SCC(=O)NC(=O)NCc1ccco1 | i | i | -36.6 | i | i
CN1CCN(C(=O)c2cccc(COc3cc(Cl)ccc3Cl)c2)CC1 | i | i | -42.9 | i | i
CCCC(=O)N1CCN(c2ccc(NC(=O)c3cc4ccccc4o3)cc2Cl)CC1 | i | i | -47 | i | i
Cc1cc(C)cc(-n2nnc(-c3nc(-c4ccc5c(c4)OCO5)no3)c2C)c1 | i | nt | i | nt | i
Cc1cccc(Nc2nc3ccccc3s2)c1C | 30 | i | i | i | i
CN(Cc1ccccc1)S(=O)(=O)c1ccc(OCC(=O)N2CCOCC2)cc1 | i | i | -32 | i | i
c1ccc(CNCc2nnc(-c3cc4ccccc4[nH]3)s2)cc1 | i | nt | i | nt | i
N#C/C(=C/c1ccc(Sc2nc3ccccc3[nH]2)o1)c1ccccc1F | 39 | ? | i | i | i
COc1ccc(Cl)cc1NC(=O)C1CCCN(c2ncnc3onc(C)c23)C1 (stereo unspecified) | i | nt | i | nt | i
N#Cc1cc(C(=O)c2ccccc2O)cn(-c2ccc(Cl)cc2)c1=O | i | i | i | i | i
COc1ccc(CCC(=O)NNC(=S)NCc2ccc(F)cc2)cc1 | i | i | i | i | i
O=C(Nc1ccccc1N1CCCC1)c1ccccc1Cl | i | i | i | i | i
CSc1ncc(Cl)c(C(=O)N(C)c2ccccc2)n1 | i | nt | i | nt | i
COC(=O)C1=NN(c2ccc(C)cc2)C2C(=O)N(c3ccccc3OC)C(=O)C12 (stereo unspecified) | i | i | i | i | i
COc1ccc(NC(=O)CSc2nnc(Cc3cccn3C)n2-c2ccc(C)cc2)cc1OC | i | i | -39 | i | i
O=c1cc(CN2CCN(C/C=C/c3ccccc3)CC2)c2cc(O)ccc2o1 | i | i | -32.5 | i | i
COc1cc(C2C(C#N)=C(N)Oc3cc(N(C)C)ccc32)cc2c1OCO2 (stereo unspecified) | 45 | ? | i | i | i
COc1ccc(C(=O)Nc2ccc(Nc3ccccc3)cc2)cc1OC | i | i | -37 | i | i
CCc1noc(C)c1C(=O)N1CCN(c2cccc(C)c2C)CC1 | i | i | -30.5 | i | i
Cc1c(-n2cc(C(=O)c3ccccc3O)cc(C#N)c2=O)c(=O)n(-c2ccccc2)n1C | 36 | i | i | i | i
COC(=O)C1CCN(c2csc3ccc(C)cc3c2=O)CC1 | i | nt | i | nt | i
O=C(COC(=O)c1nc(Cl)ccc1Cl)NC1CCCCCC1 | i | i | -31 | i | i
N#C/C(=C/c1ccc(N2CCOCC2)o1)C(=O)Nc1ccccc1 | 215 | ? | i | i | i
Cc1[nH]n(-c2ccccc2)c(=O)c1N=Nc1cccc(Cl)c1 | i | i | i | i | i
O=S(=O)(Cc1ccc(Cl)cc1)NCc1ccc2c(c1)OCO2 | i | i | -36 | i | i
Cc1ccc(NC(=O)CCn2c(=O)c3cccn3c3ccccc32)cc1C | i | i | -36.7! | i | i
CC(C)Oc1ccc(C(=O)Nc2nonc2-c2ccc(OC(C)C)cc2)cc1 | i | nt | i | nt | i
